Assay results: PubChem BioAssay (EPA / NIEHS)
Records with an inconclusive call do not appear. Active and inactive are the calls of the source. Rule for the calls, unless noted: active = hit-call score of the fitted dose curve at least 0.9, where 1 is the maximum; inactive = score below 0.9.

Test system: not listed separately
Assay: IUF_NPC2-5_cell_number_120hr: Cell Number Assessment at 120 hours in the Leibniz Research Institute for Environmental Medicine (IUF) Neural Progenitor Cell Migration and Differentiation Assay (NPC2-5) (AID 2284308);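 note: count of Hoechst-stained nuclei in migration zone around plated human neural progenitor spheres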
Details: not given
Method in brief: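 Human fetal neural progenitor spheres (0.3 mm) plated on poly-D-lysine/laminin in N2 differentiation medium, exposed five days across 7 concentrations with half-medium refresh at day 3. Hoechst-positive nuclei counted in migration area at 120 h, relative to DMSO.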

Question: With `CN(C)CCOC(C)(c1ccccc1)c1ccccn1` (stereo not given) as the molecule, how does the outcome read?
Answer: The outcome was “inactive”.

Question: For `COCCOCCOCCO`, which outcome is on record?
Answer: The outcome was “inactive”.

Question: Which outcome does the source give for `COCCc1ccc(OCC(O)CNC(C)C)cc1` (stereo not given) here?
Answer: The outcome was “inactive”.

Question: Which AC50 does the source give for `Oc1c(Cl)cc(Cl)c(Cl)c1Cc1c(O)c(Cl)cc(Cl)c1Cl` here?
Answer: The AC50 was 204 nM (active).

Test system: not listed separately
Assay: IUF_NPC2-5_viability_120hr: Viability Assessment at 120 hours in the Leibniz Research Institute for Environmental Medicine (IUF) Neural Progenitor Cell Migration and Differentiation Assay (NPC2-5) (AID 2284312)
Details: not given
Method in brief: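 Alamar blue resorufin fluorescence read after 5 days of differentiation, with compound present from day 0 and replenished at day 3. Primary hNPC spheres on laminin-coated plates, 37C; seven concentrations plus solvent control, fitted against DMSO.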

Question: Which outcome does the source give for `CN(C)CCOC(C)(c1ccccc1)c1ccccn1` (stereo not given) here?
Answer: Its outcome is “inactive”.

Question: For `COCCOCCOCCO`, which outcome is on record?
Answer: Its outcome is “inactive”.

Question: Which outcome does the source give for `COCCc1ccc(OCC(O)CNC(C)C)cc1` (stereo not given) here?
Answer: The outcome was “inactive”.

Question: With `Oc1c(Cl)cc(Cl)c(Cl)c1Cc1c(O)c(Cl)cc(Cl)c1Cl` as the molecule, how does the AC50 read?
Answer: Its AC50 is 147 nM (active).

Test system: IYD (gene 389434)
Assay: CCTE_GLTED_hIYD: CCTE's human Iodotyrosine Deiodinase (xIYD) Inhibition Assay, Great Lakes Toxicology and Ecology Division (GLTED) Lab (AID 2284317; active = hit-call score of the fitted dose curve at least 0.9, where 1 is the maximum;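 note: cell-free human IYD enzyme made in baculovirus insect cells; iodide freed from monoiodotyrosine measured by cerium arsenite color change at 420 nm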)
Details: not given
Method in brief: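 Iodide liberated from monoiodotyrosine by baculovirus-expressed human IYD over 3 h was determined colorimetrically (Sandell-Kolthoff, 420 nm) after Dowex separation; inhibition is loss of signal versus DMSO.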

Question: For `CC(C)CCCCCCCCCCCCCCC(=O)O`, which AC50 is on record?
Answer: The AC50 was 40.8 µM (active).

Question: With `COc1ccc(N=Nc2cc(C)c(N=Nc3ccc(S(=O)(=O)O)cc3)cc2OC)cc1` as the molecule, how does the outcome read?
Answer: Its outcome is “inactive”.

Question: Which AC50 does the source give for `CCCCCCCCCCCCCC(=O)OCC(O)CO` (stereo not given) here?
Answer: Its AC50 is 100 µM (active).

Question: With `Cc1ccc(S(=O)(=O)Oc2ccc(N=Nc3ccc(-c4ccc(N=Nc5c(O)ccc6cc(S(=O)(=O)O)cc(S(=O)(=O)O)c56)c(C)c4)cc3C)cc2)cc1` as the molecule, how does the AC50 read?
Answer: The AC50 was 44.4 µM (active).

Question: Which AC50 does the source give for `COc1ccccc1N=Nc1c(S(=O)(=O)O)cc2cc(S(=O)(=O)O)cc(NC(C)=O)c2c1O` here?
Answer: The AC50 was 94.8 µM (active).

Question: Which AC50 does the source give for `Nc1ccc2cc(S(=O)(=O)O)cc(O)c2c1N=Nc1ccccc1C(F)(F)F` here?
Answer: Its AC50 is 100 µM (active).

Question: Which AC50 does the source give for `CCCCCCCCCCCCCCN(CCO)CCO` here?
Answer: The AC50 was 38.6 µM (active).

Question: For `CCCCCCCCC=CCCCCCCCC1=NCCN1CCO`, which AC50 is on record?
Answer: Its AC50 is 66.2 µM (active).

Question: Which AC50 does the source give for `Oc1ccc2cc(SSc3ccc4cc(O)ccc4c3)ccc2c1` here?
Answer: Its AC50 is 56.9 µM (active).

Question: With `O=C(Nc1ccc2c(O)c(N=Nc3ccc(N=Nc4ccc(S(=O)(=O)O)cc4)cc3)c(S(=O)(=O)O)cc2c1)c1ccccc1` as the molecule, how does the AC50 read?
Answer: The AC50 was 91.3 µM (active).

Question: Which AC50 does the source give for `CCCCC(CC)COC(=O)c1ccc(O)cc1` (stereo not given) here?
Answer: The AC50 was 44.3 µM (active).

Question: Which outcome does the source give for `Nc1ccc(N)c2c1C(=O)c1ccccc1C2=O` here?
Answer: Its outcome is “inactive”.

Question: With `CCc1cc(Cc2cc(CC)cc(C(C)(C)C)c2O)c(O)c(C(C)(C)C)c1` as the molecule, how does the AC50 read?
Answer: Its AC50 is 102 µM (active).

Question: Which AC50 does the source give for `CCCCCCCCc1ccc(S(=O)(=O)O)cc1` here?
Answer: The AC50 was 100 µM (active).

Test system: not listed separately
Assay: CCTE_Mundy_HCI_iCellGluta_NOG_NeuriteLength: CCTE's Neurite Outgrowth Assay in iCellGluta cells for Neurite Length, Mundy Lab (AID 2284318; active = hit-call score of the fitted dose curve at least 0.9, where 1 is the maximum)
Details: not given
Method in brief: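 Automated high-content imaging of betaIII-tubulin (Alexa Fluor-488) and Hoechst-stained cells gave neurite length, normalized to the DMSO baseline.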

Question: With `CN(C)CCOC(C)(c1ccccc1)c1ccccn1` (stereo not given) as the molecule, how does the outcome read?
Answer: The outcome was “inactive”.

Question: Which outcome does the source give for `COCCOCCOCCO` here?
Answer: The outcome was “inactive”.

Question: With `COCCc1ccc(OCC(O)CNC(C)C)cc1` (stereo not given) as the molecule, how does the outcome read?
Answer: Its outcome is “inactive”.

Test system: not listed separately
Assay: CCTE_Deisenroth_5AR_NBTE_donor: CCTE's 5alpha-reductase NanoBRET Target Engagement Assay […], Deisenroth Lab (AID 2284319)
Details: actives raise or lower the signal
Method in brief: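 SRD5A2-NanoLuc, HEK293T, 20 h expression. Chemical 10 nM - 29.9 uM, 8 conc, duplicate; 3 h preincubation + 2 h testosterone tracer. Nano-Glo substrate plus extracellular NanoLuc inhibitor; donor lum 460 nm. DMSO baseline, bidirectional fit.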

Question: For `CCCCCCCC(=O)OCC(O)CO` (stereo not given), which outcome is on record?
Answer: The outcome was “inactive”.

Question: For `COc1ccc(N=Nc2cc(C)c(N=Nc3ccc(S(=O)(=O)O)cc3)cc2OC)cc1`, which AC50 is on record?
Answer: The AC50 was 50 µM (active).

Question: With `CC(=O)O[C@H]1C[C@@H]2CC[C@@]1(C)C2(C)C` as the molecule, how does the outcome read?
Answer: The outcome was “inactive”.

Question: For `Clc1ccc(C(c2ccccc2Cl)C(Cl)Cl)cc1` (stereo not given), which outcome is on record?
Answer: Its outcome is “inactive”.

Question: Which outcome does the source give for `Cc1ccc(S(=O)(=O)Oc2ccc(N=Nc3ccc(-c4ccc(N=Nc5c(O)ccc6cc(S(=O)(=O)O)cc(S(=O)(=O)O)c56)c(C)c4)cc3C)cc2)cc1` here?
Answer: The outcome was “inactive”.

Question: For `O=[N+]([O-])c1ccc(O)cc1C(F)(F)F`, which outcome is on record?
Answer: Its outcome is “inactive”.

Question: With `CC(CN=Cc1ccccc1O)N=Cc1ccccc1O` (stereo not given) as the molecule, how does the outcome read?
Answer: Its outcome is “inactive”.

Question: With `CCCCCCCCCCCCCCN(CCO)CCO` as the molecule, how does the AC50 read?
Answer: The AC50 was 62.3 µM (active).

Question: With `C[C@H]1O[C@@H](O[C@H]2[C@@H](O)C[C@H](O[C@H]3[C@@H](O)C[C@H](O[C@H]4CC[C@@]5(C)[C@H](CC[C@@H]6[C@@H]5C[C@@H](O)[C@]5(C)[C@@H](C7=CC(=O)OC7)CC[C@]65O)C4)O[C@@H]3C)O[C@@H]2C)C[C@H](O)[C@@H]1O` as the molecule, how does the outcome read?
Answer: Its outcome is “inactive”.

Question: Which outcome does the source give for `[O-]n1ccccc1=S.[O-]n1ccccc1=S.[Zn+2]` here?
Answer: The outcome was “inactive”.

Question: With `O=C(Nc1ccc2c(O)c(N=Nc3ccc(N=Nc4ccc(S(=O)(=O)O)cc4)cc3)c(S(=O)(=O)O)cc2c1)c1ccccc1` as the molecule, how does the AC50 read?
Answer: Its AC50 is 9.98 µM (active).

Question: Which AC50 does the source give for `Cc1cc(S(=O)(=O)O)ccc1N=Nc1c(O)ccc2ccccc12` here?
Answer: Its AC50 is 18.3 µM (active).

Question: With `C=CC(=O)OCCCC` as the molecule, how does the outcome read?
Answer: Its outcome is “inactive”.

Question: For `Nc1ccc(N)c2c1C(=O)c1ccccc1C2=O`, which outcome is on record?
Answer: The outcome was “inactive”.

Question: For `Nc1ccccc1[N+](=O)[O-]`, which outcome is on record?
Answer: The outcome was “inactive”.

Test system: not listed separately
Assay: CCTE_Deisenroth_5AR_NBTE_acceptor: CCTE's 5alpha-reductase NanoBRET Target Engagement Assay - Autofluorescence Screen, Deisenroth Lab (AID 2284321);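 note: compound fluorescence in the acceptor channel under 460 nm excitation flags autofluorescence artifacts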
Details: actives raise or lower the signal
Method in brief: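 Autofluorescence counter-screen: chemicals at an assumed nominal 100 uM in DMSO were scanned in three independent runs with 460 nm excitation. Gain or loss of acceptor signal was fitted bidirectionally against DMSO.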

Question: With `CCCCCCCC(=O)OCC(O)CO` (stereo not given) as the molecule, how does the outcome read?
Answer: The outcome was “inactive”.

Question: With `COc1ccc(N=Nc2cc(C)c(N=Nc3ccc(S(=O)(=O)O)cc3)cc2OC)cc1` as the molecule, how does the AC50 read?
Answer: Its AC50 is 40.6 µM (active).

Question: Which outcome does the source give for `CC(=O)O[C@H]1C[C@@H]2CC[C@@]1(C)C2(C)C` here?
Answer: Its outcome is “inactive”.

Question: Which outcome does the source give for `Clc1ccc(C(c2ccccc2Cl)C(Cl)Cl)cc1` (stereo not given) here?
Answer: The outcome was “inactive”.

Question: For `Cc1ccc(S(=O)(=O)Oc2ccc(N=Nc3ccc(-c4ccc(N=Nc5c(O)ccc6cc(S(=O)(=O)O)cc(S(=O)(=O)O)c56)c(C)c4)cc3C)cc2)cc1`, which outcome is on record?
Answer: The outcome was “inactive”.

Question: For `O=[N+]([O-])c1ccc(O)cc1C(F)(F)F`, which outcome is on record?
Answer: Its outcome is “inactive”.

Question: With `CC(CN=Cc1ccccc1O)N=Cc1ccccc1O` (stereo not given) as the molecule, how does the outcome read?
Answer: The outcome was “inactive”.

Question: For `CCCCCCCCCCCCCCN(CCO)CCO`, which AC50 is on record?
Answer: Its AC50 is 50 µM (active).

Question: For `C[C@H]1O[C@@H](O[C@H]2[C@@H](O)C[C@H](O[C@H]3[C@@H](O)C[C@H](O[C@H]4CC[C@@]5(C)[C@H](CC[C@@H]6[C@@H]5C[C@@H](O)[C@]5(C)[C@@H](C7=CC(=O)OC7)CC[C@]65O)C4)O[C@@H]3C)O[C@@H]2C)C[C@H](O)[C@@H]1O`, which outcome is on record?
Answer: Its outcome is “inactive”.

Question: Which outcome does the source give for `[O-]n1ccccc1=S.[O-]n1ccccc1=S.[Zn+2]` here?
Answer: Its outcome is “inactive”.

Question: For `O=C(Nc1ccc2c(O)c(N=Nc3ccc(N=Nc4ccc(S(=O)(=O)O)cc4)cc3)c(S(=O)(=O)O)cc2c1)c1ccccc1`, which outcome is on record?
Answer: Its outcome is “inactive”.

Question: With `Cc1cc(S(=O)(=O)O)ccc1N=Nc1c(O)ccc2ccccc12` as the molecule, how does the outcome read?
Answer: The outcome was “inactive”.

Question: Which outcome does the source give for `C=CC(=O)OCCCC` here?
Answer: The outcome was “inactive”.

Question: For `Nc1ccc(N)c2c1C(=O)c1ccccc1C2=O`, which AC50 is on record?
Answer: The AC50 was 7.65 µM (active).

Question: With `Nc1ccccc1[N+](=O)[O-]` as the molecule, how does the outcome read?
Answer: Its outcome is “inactive”.
